Bioassay records (PubChem)
Most compounds without a hit are left out; they make up all but 7% or so of the library.
D3 antag: D3 dopamine receptor (human) antagonism. P35462. D3R cells, DiscoveRx beta-arrestin luminescence, antagonist mode; hits give low values. max response, negative = inhibition, %. actives 2.5% (n = 360,000). AID 652054; in the data active means max response below about -50%; inconclusive means no clear call, values can overlap the other calls
Target sequence (P35462 whole entry, looked up): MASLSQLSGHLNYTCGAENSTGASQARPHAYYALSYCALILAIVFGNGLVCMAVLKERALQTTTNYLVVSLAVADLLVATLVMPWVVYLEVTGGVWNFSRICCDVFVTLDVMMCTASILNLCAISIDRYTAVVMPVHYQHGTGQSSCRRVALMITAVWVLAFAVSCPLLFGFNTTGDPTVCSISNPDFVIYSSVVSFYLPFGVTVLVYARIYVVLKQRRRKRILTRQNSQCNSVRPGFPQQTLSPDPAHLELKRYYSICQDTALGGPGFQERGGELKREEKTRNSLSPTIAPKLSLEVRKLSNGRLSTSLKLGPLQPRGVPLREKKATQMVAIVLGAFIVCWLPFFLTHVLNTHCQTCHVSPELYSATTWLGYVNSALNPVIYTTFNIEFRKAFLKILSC
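Cells plated overnight at 1500 cells/well, then exposed to library compounds with dopamine controls for 90 minutes at 37 degrees C. DiscoveRx reagent added for 30–60 minutes at room temperature; luminescence read, quantitative HTS format.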
S2 tox: cell viability loss in ATXN counter-screen; S2 cells (HEK-293 line with an ATXN2-luciferase reporter) viability, CellTiter-Fluor protease fluorescence, 24 h; Potency, µM (doses to about 56.7 µM), actives largely listed as cytotoxic; actives 0.49% (n = 400,000); AID 651635; further: nearly all actives have a fitted effect of over 40% in size
Integrin act MD: integrin-mediated muscular dystrophy alleviation activation; alpha7betagal myoblasts, beta-gal FDG fluorescence, 48 h; Potency, µM (highest dose often 38.3 µM), usual class: activators; actives 0.064% (n = 350,000); AID 624291; further: nearly all actives have a fitted effect of over 60% in size
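Alpha7betagal+/- myoblasts (passage 13) were plated 16-24 hr, then exposed to compounds (1:260 dilution of DMSO stock) for 48 hours at 37C. After MPER lysis, β-galactosidase reporter activity was read as FDG fluorescence (ex 480/em 540) after 30 minutes.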
IL-1B inflam inh: blocks inflammasome-driven IL-1 beta release | THP-1 LPS/ATP IL-1B secretion, AlphaLISA, 16 h; hits give low values | activity change, % at 57.5 µM | actives 4.7% (n = 360,000); in the data active means activity change below about -50%; inconclusive means mostly about -30% to -49%
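Secreted IL-1B measured by AlphaLISA bead assay after 16 h compound exposure of THP-1 cells; compounds (final up to 57.5 uM) added 1 h before LPS (250 ng/mL) and ATP (1.25 mM) stimulation; lower signal means less secretion.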
DRD3 agonist: activates the human D3 dopamine receptor; actives 0.58% (n = 410,000); max activation, %; AID 652048; D3R DiscoveRx beta-arrestin cells, luminescence, 90 min; P35462; in the data active means max activation above about 30%
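Cells at 1500/well, incubated overnight, then treated with pinned compounds (dopamine as control) for 90 min at 37 degrees C. DiscoveRx reagent added for 30 - 60 minutes at room temperature; luminescence read.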
ATXN2 expr inh: inhibitors of ATXN2 expression; HEK-293 ATXN2-luciferase reporter, luminescence, 24 h; Potency, µM (series often up to 57 µM), usual class: inhibitors; actives 0.72% (n = 360,000); AID 1745845; further: nearly all actives have a fitted effect of over 55% in size
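ATXN2-luciferase reporter cells (luciferase flanked by upstream and downstream ATXN2 gene portions) were treated 24 h at 37 °C with compounds at up to 57 uM. SteadyGlo luminescence gave expression; GF-AFC fluorescence gave viability.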
Of the large screens only hits and unclear results are named; the others gave an inactive call; ! = a repeat was not active. Unless noted, the call rests on the fitted dose curve; in most records, active means well fitted curve in the direction sought with a large enough effect; inconclusive means small, poorly fitted or top-dose-only effect, or another doubt; inactive means no such curve, though single readings can be large; an effect the other way counts as inactive or inconclusive.

Cc1ccc(-c2cc(-c3ccco3)c3c(N)c(C(=O)NN)oc3n2)cc1	none (no result: S2 tox, ATXN2 expr inh)
Cc1cc(Nc2ccc(F)cc2)c2ccccc2n1	none (no result: ATXN2 expr inh)
CCOC(=O)/C(C(N)=NCCCO)=C(/O)c1ccccc1	none
C=CCSc1nc2ccccc2n1C(=O)/C=C/c1cc(OC)c(OC)c(OC)c1	D3 antag -60.9, S2 tox 3.55µM, IL-1B inflam inh -104.1, ATXN2 expr inh 10µM
COC(=O)CSc1nc2sc(C)c(C)c2c(=O)n1C	none
Cc1nnsc1C(=O)N1CCN(c2ccc(F)cc2)CC1	none (no result: ATXN2 expr inh)
CCC[N+]1(CC#CC2(O)CCCCC2)CCOCC1	Integrin act MD inconclusive (no result: ATXN2 expr inh)
COc1ccc(C(OCC(O)CN(C)C2CCCCC2)c2ccc(OC)cc2)cc1 (centres undefined)	IL-1B inflam inh -70.8
CCSc1nnc2nc(C)cc(C)n12	none
COc1ccc(NC(=O)c2ccc(-n3c(C)ccc3C)cc2)c(OC)c1	IL-1B inflam inh -75
CCn1c(-c2ccc(C(C)(C)C)cc2)n[nH]c1=S	none
Cc1ccc(Oc2ccc(NC(=O)Cn3ccsc3=N)cc2)cc1	S2 tox inconclusive, IL-1B inflam inh -100, ATXN2 expr inh inconclusive
O=C(NCCCN1CCOCC1)c1ccc(Cl)cc1Cl	none (no result: ATXN2 expr inh)
COc1ccccc1-c1c(C)nn2c(-c3ccccc3)cc(C)nc12	IL-1B inflam inh -70.3
CC1=NN(c2ccccc2)C(=O)/C1=C\C=C\c1ccccc1	S2 tox inconclusive, ATXN2 expr inh inconclusive (no result: IL-1B inflam inh)
N#CC1(CCCN2CCCCC2)c2ccccc2CCc2ccccc21	D3 antag -93, S2 tox inconclusive, IL-1B inflam inh -57 (no result: ATXN2 expr inh)
Cn1c2ccc(F)cc2c2nnc(SCC(=O)Nc3cccc(O)c3)nc21	IL-1B inflam inh -71, DRD3 agonist 34
COC(=O)c1c(-c2ccc(SC)cc2)sc2ccccc12	DRD3 agonist 56
CNCCOc1ccccc1C(C)(C)C	D3 antag -54.1
CCCCCCCCCCOC(=O)Cn1c(COc2ccccc2)[n+](C)c2ccccc21	S2 tox inconclusive (no result: ATXN2 expr inh)
Cc1nn(Cc2ccc(Cl)cc2Cl)c(C)c1NC(=O)C1C2CCC(O2)C1C(=O)O (centres undefined)	none
CCc1cc(C(=O)NNC(=O)CCN2CCN(c3ccccc3)CC2)sc1C	D3 antag -63
COc1ccccc1NC(=O)CN1CCC(C(=O)c2ccc(F)cc2)CC1	D3 antag -70
CCC(CO)Oc1cc(NCc2cccc(O)c2)c2ncn(C(C)C)c2c1 (centres undefined)	ATXN2 expr inh inconclusive
CCCCc1ccc(NC(=O)CSc2nc(=O)n(CCN(CC)CC)c3c2CCC3)cc1	S2 tox inconclusive, IL-1B inflam inh -80
Oc1ccccc1/C=N/NC(=S)NC1CC2C=CC1C2 (centres undefined)	IL-1B inflam inh -100.0
O=C(NCc1nc(-c2ccc(C(F)(F)F)cc2)no1)Nc1ccc(OC(F)(F)F)cc1	S2 tox inconclusive, IL-1B inflam inh -90.1, ATXN2 expr inh inconclusive
Cc1cc(C(=O)CN2C(=O)c3ccccc3S2(=O)=O)c(C)n1-c1ccccc1	ATXN2 expr inh 4.5µM
COC(=O)c1[nH]c2cc(C)ccc2c1NC(=O)CN1CCc2cc(OC)c(OC)cc2C1	D3 antag -67, IL-1B inflam inh inconclusive
Cc1ccc2[nH]c(=O)c(CN(CCCN3CCOCC3)C(=O)Nc3cccc(Cl)c3)cc2c1	IL-1B inflam inh -58.3
CCc1ccc(/C(C)=N/NC(=O)c2c[nH]c3ccccc23)s1	none
CC1=C(C(=O)OCC(C)C)C(c2cccc(F)c2)N2C(=O)C(C)SC2=N1 (centres undefined)	none
O=C(CCn1nc(-c2ccccc2)c2ccccc2c1=O)N1CCN(c2ccccc2)CC1	IL-1B inflam inh inconclusive
CC(C)(C)c1nnc2sc(SCC(=O)N3CCCc4ccccc43)nn2c1=O	none
CCN(CC)CCn1c2c(c(SCC(=O)Nc3ccc(F)c(F)c3)nc1=O)CCC2	IL-1B inflam inh -66
COc1ccccc1N1CCN(C(=O)c2ccc3nc(-c4ccco4)c(-c4ccco4)nc3c2)CC1	S2 tox inconclusive, IL-1B inflam inh inconclusive, ATXN2 expr inh inconclusive
CCOc1ccc2[nH]c(C)c(CN3CCOCC3)c(=O)c2c1	none
CCc1nnc(NC(=O)CN2CCN(Cc3ccccc3Cl)CC2)s1	none
CCCCOc1ccc(C(=O)NCCN2CCC(n3c(=O)[nH]c4ccccc43)CC2)cc1	D3 antag -60 (no result: Integrin act MD)
O=C(c1ccc(=O)oc1)N1CCCc2ccccc21	D3 antag -63
O=C1N(c2ccccc2)C(c2ccccc2)C12CCCCC2 (centres undefined)	none
C=CS(=O)(=O)c1sc(Cl)c(N2CCOCC2)c1[N+](=O)[O-]	D3 antag -72, S2 tox inconclusive, IL-1B inflam inh -112, ATXN2 expr inh inconclusive
N#Cc1c(N)c(C(=O)c2ccccc2)n2c1CCCC2	D3 antag inconclusive
CCCn1cnc2cc(NCc3ccc(Br)cc3)ccc21	IL-1B inflam inh -83.3
O=C1c2ccccc2C(c2nnnn2-c2ccc3c(c2)OCCO3)N1CCOc1ccccc1 (centres undefined)	none (no result: Integrin act MD)
CCOc1ccccc1N1CC(c2nc3ccccc3n2CCCOc2ccc(OC)cc2)CC1=O (centres undefined)	none (no result: D3 antag, Integrin act MD, IL-1B inflam inh)
Fc1ccc(CN2CC[C@H]3C=CCc4cccc(c43)C2)cc1	D3 antag -52.9, S2 tox inconclusive
O=C(c1cccc(N2C(=O)c3ccccc3C2=O)c1)N1CCCC(C(F)(F)F)C1 (centres undefined)	none
O=C(NN=C1CCCC1)C1COc2ccccc2O1 (centres undefined)	Integrin act MD inconclusive, DRD3 agonist 43.1
CCN(c1ccccc1)S(=O)(=O)c1cc(C(=O)NCC(c2ccco2)N2CCCCC2)ccc1C (centres undefined)	IL-1B inflam inh -79
COc1ccc(-c2cc(-c3ccccc3)c(C#N)c(S(C)=O)n2)cc1 (centres undefined)	S2 tox inconclusive, IL-1B inflam inh -96, ATXN2 expr inh 28µM
